Only some compounds are listed: those with a hit (about 9.9% of all), similar ones and a draw of the others.
Tau fluor cs – Counterscreen qHTS for Inhibitors of Tau Fibril Formation, Fluorescence Polarization | tau K18 P301L Alexa594 fluorescence, heparin fibrillization | Potency, µM (doses to about 57.7 µM), inactives show at the highest dose activity change, negative = decrease | hit rate 0.93% among 280,000; active means well fitted curve in the direction sought with a large enough effect; inconclusive means small, poorly fitted or top-dose-only effect, or another doubt; inactive means no such curve, though single readings can be large; an effect the other way counts as inactive or inconclusive; further: nearly all actives have a fitted effect of over 55% in size
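Human K18 P301L tau (15 uM unlabeled plus 0.24 uM Alexa 594-labeled, final) in 100 mM sodium acetate pH 7 was mixed with compound and 20 uM heparin and incubated 6 hr at 37 C.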
ALDH1A1 inh – qHTS Assay for Inhibitors of Aldehyde Dehydrogenase 1 (ALDH1A1); hit rate 7.3% among 220,000; Aldehyde dehydrogenase 1A1 (Homo sapiens), P00352; Purified ALDH1A1, NADH fluorescence, propionaldehyde substrate; Potency, µM (series often up to 75.3 µM), for inactives: at the highest dose activity, negative = inhibition, actives largely listed as inhibitors;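 further: plate controls were no enzyme wells and a reference inhibitor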
Tau FP inhib – qHTS for Inhibitors of Tau Fibril Formation, Fluorescence Polarization; Microtubule-associated protein tau (Homo sapiens), P10636; K18 P301L tau heparin fibrillization, Alexa594 FP, 6 h; Potency, µM (series often up to 57.7 µM), without a hit: at the highest dose activity, negative = inhibition, hits mostly inhibitors; hit rate 0.39% among 280,000; active means well fitted curve in the direction sought with a large enough effect; inconclusive means small, poorly fitted or top-dose-only effect, or another doubt; inactive means no such curve, though single readings can be large; an effect the other way counts as inactive or inconclusive; further: nearly all actives have a fitted effect of over 55% in size
Target sequence (P10636 561-689 P618L limits assumed): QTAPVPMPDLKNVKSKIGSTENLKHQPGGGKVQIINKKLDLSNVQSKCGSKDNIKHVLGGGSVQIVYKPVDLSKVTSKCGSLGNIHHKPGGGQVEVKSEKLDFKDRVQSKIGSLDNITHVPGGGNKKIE
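FP of Alexa 594-tau after heparin (20 uM) induction. Substrate: human K18 P301L, 15 uM unlabeled, 0.24 uM labeled. Buffer 100 mM sodium acetate pH 7. 6 hr, 37 C.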
HPGD block – qHTS Assay for Inhibitors of HPGD (15-Hydroxyprostaglandin Dehydrogenase) | 15-hydroxyprostaglandin dehydrogenase [NAD(+)] (Homo sapiens), P15428 | purified HPGD, NADH fluorescence kinetic, PGE2 substrate | Potency, µM, inactives show at the top dose activity change, negative = inhibition, actives largely listed as inhibitors | hit rate 4.3% among 150,000
Target sequence (P15428 whole entry, looked up): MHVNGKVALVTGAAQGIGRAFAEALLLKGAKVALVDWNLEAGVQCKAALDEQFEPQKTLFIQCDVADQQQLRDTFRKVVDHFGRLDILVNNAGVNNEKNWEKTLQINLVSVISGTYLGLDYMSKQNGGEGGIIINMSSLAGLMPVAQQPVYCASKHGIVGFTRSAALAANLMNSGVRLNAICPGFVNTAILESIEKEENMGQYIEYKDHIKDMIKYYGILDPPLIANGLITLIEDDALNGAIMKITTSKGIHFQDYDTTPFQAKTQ
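NADH formation kinetics: reaction with 30 uM PGE2 and 1 mM NAD+ (final), 20 nM enzyme, Tris-HCl pH 8 with Tween 20, after 15 min compound preincubation at room temperature. Fluorescence change, last versus first of five reads.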
Tau fibril ThT – qHTS for Inhibitors of Tau Fibril Formation, Thioflavin T Binding; Microtubule-associated protein tau (Homo sapiens), P10636; recombinant tau K18 P301L (four-repeat tau fragment), heparin-induced fibrillization, ThT fluorescence; Potency, µM (series often up to 57.4 µM), for the others: at the highest dose activity, negative = inhibition, most hits filed as inhibitors; hit rate 2.1% among 270,000; AID 1460, 2008; active means well fitted curve in the direction sought with a large enough effect; inconclusive means small, poorly fitted or top-dose-only effect, or another doubt; inactive means no such curve, though single readings can be large; an effect the other way counts as inactive or inconclusive; further: nearly all actives have a fitted effect of over 55% in size
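Tau K18 P301L fragment (15 uM unlabeled plus 0.24 uM Alexa 594-labeled) in 100 mM sodium acetate pH 7 with compound, fibrillization induced by 20 uM heparin for 6 hr at 37 C. Thioflavin T (30 uM) added, fluorescence read after 1 hr (ex 450, em 510 nm).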
KDM4E inh – qHTS Assay for Inhibitors of Human Jumonji Domain Containing 2E (JMJD2E) | AID 2147, 2009 | JMJD2E catalytic domain, FDH-coupled NADH fluorescence (FDH is formaldehyde dehydrogenase) | hit rate 1.6% among 230,000 | Potency, µM (series often up to 57.1 µM), without a hit: at the highest dose activity change, negative = inhibition, most hits filed as inhibitors;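 further: 0% = wells with enzyme and -100% = buffer wells without enzyme; nearly all actives have a fitted effect of over 50% in size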
Target sequence (B2RXH2 1-337 limits assumed): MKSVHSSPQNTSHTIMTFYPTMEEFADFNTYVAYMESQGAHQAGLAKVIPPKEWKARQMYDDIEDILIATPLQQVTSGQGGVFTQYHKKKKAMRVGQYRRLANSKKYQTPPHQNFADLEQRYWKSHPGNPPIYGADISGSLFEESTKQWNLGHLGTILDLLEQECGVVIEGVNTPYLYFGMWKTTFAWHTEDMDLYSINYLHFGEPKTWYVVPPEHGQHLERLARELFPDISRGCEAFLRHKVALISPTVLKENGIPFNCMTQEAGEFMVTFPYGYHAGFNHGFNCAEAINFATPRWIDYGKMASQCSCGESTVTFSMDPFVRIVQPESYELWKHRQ
* hit, by the source's call; [ ] = remark or other dose. Unless noted, the call rests on the fitted dose curve; in most records, active means well fitted inhibition curve with a large enough effect (not every such curve was filed as active); inconclusive means small, poorly fitted or top-dose-only effect, or another doubt; inactive means no such curve, though single readings can be large or run the other way. Unless noted, on the % scale 0 is the no-effect control and ±100 the full control effect; potency means the concentration at half of the fitted maximal effect.

Cc1cccc(N(C)C(=O)CSc2nc3ncccc3o2)c1 was read as Tau fluor cs 0.1%, Tau FP inhib -1.1% and Tau fibril ThT -9.9%.
For COc1cccc(NC(=O)Nc2ccc3nc(N4CCN(C)CC4)cc(C)c3c2)c1 the results were Tau fluor cs 14.1µM*[quencher], Tau FP inhib inconclusive and Tau fibril ThT inconclusive.
Screening CN(C)c1ccc(C2NCCS2)cc1 (stereo not given) returned Tau fluor cs -15.3%, ALDH1A1 inh 1µM*, Tau FP inhib inconclusive, HPGD block -17.9%, Tau fibril ThT 28.2µM* and KDM4E inh 5.5%.
For N#C/C(=C\c1ccc(OC(=O)c2ccc(Cl)s2)cc1)c1nc2ccccc2[nH]1 the results were Tau fluor cs -23.8%, ALDH1A1 inh 4.6%, Tau FP inhib inconclusive, HPGD block -19.1%, Tau fibril ThT inconclusive and KDM4E inh inconclusive.
For COc1ccc(C(=O)CCC(=O)Nc2cccnc2)cc1 the results were Tau fluor cs 7.3%, ALDH1A1 inh -5.8%, Tau FP inhib 4.9%, Tau fibril ThT 4.7% and KDM4E inh 1.6%.
For Cc1ccc(C)c2sc(N3CCN(C(=O)c4ccco4)CC3)nc12 the results were Tau fluor cs -5.0%, Tau FP inhib 0.4% and Tau fibril ThT inconclusive.
Screening COC(=O)/C=C/S(=O)(=O)c1ccc(NC(C)=O)cc1 returned Tau fluor cs -12.4%, ALDH1A1 inh 0.316µM*, Tau FP inhib inconclusive, HPGD block -4.7%, Tau fibril ThT inconclusive and KDM4E inh 4.5%.
COc1cccc(=O)c2c(C)n(C)c(C)c12 was read as Tau fluor cs -7.1%, ALDH1A1 inh 5.7%, Tau FP inhib 0.0%, HPGD block -5.9%, Tau fibril ThT inconclusive and KDM4E inh -21.3%.
Cc1ccc(NC(=O)CSc2nnc(CN3CCOCC3)n2-c2ccccc2)cc1 was read as Tau fluor cs -1.5%, ALDH1A1 inh 3.16µM*, Tau FP inhib -6.1%, HPGD block -6.1%, Tau fibril ThT -6.0% and KDM4E inh -2.2%.
CCOC(=O)Cn1nc(C(F)F)c(Br)c1C was read as Tau fluor cs -11.2%, ALDH1A1 inh -3.9%, Tau FP inhib -11.0%, Tau fibril ThT -6.7% and KDM4E inh 6.4%.
For CCCCNC(=O)Cn1cnc2sc(C)c(S(=O)(=O)N3CCN(c4ncccn4)CC3)c2c1=O the results were Tau fluor cs -13.9%, ALDH1A1 inh 6.1%, Tau FP inhib -6.3%, Tau fibril ThT -9.2% and KDM4E inh -8.3%.
Screening COc1cccc(CNn2cnnc2)c1O returned Tau fluor cs -8.9%, ALDH1A1 inh 12.6µM*, Tau FP inhib -8.6%, Tau fibril ThT -5.3% and KDM4E inh 5.3%.
Screening O=C(CC1COc2ccccc2O1)NCCc1ccccc1 (stereo not given) returned Tau fluor cs -6.6%, ALDH1A1 inh -15.5%, Tau FP inhib -2.2%, HPGD block 7.08µM*, Tau fibril ThT -13.1% and KDM4E inh -4.6%.
For COc1ccc(CNc2nc3c(-c4cccc(C)c4)nnn3c3ccccc23)cc1 the results were Tau fluor cs -15.5%, Tau FP inhib -4.2% and Tau fibril ThT 7.9%.
`COc1ccc(C(=O)Nc2ccccc2N2CCOCC2)cc1[N+](=O)[O-]` gave Tau fluor cs 3.9%, ALDH1A1 inh inconclusive, Tau FP inhib -5.2%, HPGD block -9.5%, Tau fibril ThT 9.0% and KDM4E inh 0.8%.
O=C(Nc1cccnc1)c1ccc(COc2ccccc2Cl)o1 was read as Tau fluor cs -11.7%, ALDH1A1 inh -2.6%, Tau FP inhib -1.8%, HPGD block 14.1µM*, Tau fibril ThT -9.0% and KDM4E inh 2.4%.
Screening CC1=Nc2ccccc2/C1=C\c1nc(-c2ccccc2)oc1O returned Tau fluor cs 7.94µM*[quencher], ALDH1A1 inh -10.6%, Tau FP inhib inconclusive, HPGD block -5.9%, Tau fibril ThT 5.01µM* and KDM4E inh -8.1%.
Screening O=C(NC(=S)N1CCN(c2ccc([N+](=O)[O-])cc2)CC1)c1ccccc1Cl returned Tau fluor cs -15.2%, ALDH1A1 inh inconclusive, Tau FP inhib -6.4%, Tau fibril ThT inconclusive and KDM4E inh 7.7%.
For Cc1cccc(C)c1Nc1nnc(SCc2cc([N+](=O)[O-])cc3c2OCOC3)s1 the results were Tau fluor cs inconclusive, ALDH1A1 inh 22.4µM*, Tau FP inhib 0.3%, HPGD block 11.2µM*, Tau fibril ThT -19.2% and KDM4E inh -7.9%.
For C#CCOCCOCCOCCNc1nc(N2CCN(C(=O)[C@H](CCC(=O)O)n3cc(C(N)CO)nn3)CC2)nc(N2CCN(C(=O)[C@H](CCC(=O)O)n3cc(C(N)CC(C)C)nn3)CC2)n1 (stereo not given in full) the results were Tau fluor cs 9.6%, Tau FP inhib -7.5%, Tau fibril ThT 1.8% and KDM4E inh 22.4µM*.
`Cn1c(=O)c(=O)n(C)c2cc(NS(=O)(=O)c3ccc(Br)cc3)c(Cl)cc21` gave Tau fluor cs -7.4%, Tau FP inhib -8.1% and Tau fibril ThT -15.8%.
Screening CCOC(=O)CN1C(=O)c2ccccc2C1=O returned Tau fluor cs -3.9%, ALDH1A1 inh 5.3%, Tau FP inhib -3.2%, HPGD block -7.3%, Tau fibril ThT -5.5% and KDM4E inh 3.3%.
Cc1ccc(C(=O)NC(=S)NCc2cccnc2)cc1C was read as Tau fluor cs -3.0%, ALDH1A1 inh inconclusive, Tau FP inhib 7.7%, Tau fibril ThT -7.1% and KDM4E inh 7.0%.
Screening CCOC(=O)c1c(-c2ccc(C)o2)csc1NC(=S)NC(=O)c1ccccc1Br returned Tau fluor cs -22.3%, ALDH1A1 inh -14.3%, Tau FP inhib -15.0%, HPGD block -19.3%, Tau fibril ThT inconclusive and KDM4E inh -0.2%.
For Cc1cc(N2CCC(C(=O)N3CCN(c4cccc(C)c4C)CC3)CC2)n2ncnc2n1 the results were Tau fluor cs 3.1%, ALDH1A1 inh 3.98µM*, Tau FP inhib 3.6%, HPGD block -23.1%, Tau fibril ThT -9.2% and KDM4E inh -13.1%.
`Cc1cccc(Cn2cnc3c(nnn3Cc3ccccc3F)c2=O)c1` gave Tau fluor cs -12.7%, ALDH1A1 inh -7.5%, Tau FP inhib 13.2%, HPGD block 15.8µM*, Tau fibril ThT -7.4% and KDM4E inh 5.0%.

Screening results deposited in PubChem by National Center for Advancing Translational Sciences (NCATS).
